# Screening results: PubChem BioAssay, National Center for Advancing Translational Sciences (NCATS)
# RE007 growth inh = less growth of the S. pombe RE007 Vpr strain; AID 651644; 360,000 compounds, 0.21% hits; S. pombe RE007 Vpr strain, BacTiter-Glo ATP luminescence, 24 h; Potency, µM (titrated, usually from 92.2 µM), inactives show at the highest dose activity change, negative = less growth, most hits filed as inhibitors; active = well fitted falling curve with a large enough effect; inconclusive = small, poorly fitted or top-dose-only effect; inactive = no such curve, though single readings can be large or run the other way; note: nearly all actives have a fitted effect of over 50% in size
#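 Fission yeast RE007 carrying one integrated HIV-1 vpr copy, seeded at OD 0.01 in PMG+AL medium with 23 nL pinned compound. Grown 24 h at 30 degrees; viability read by BacTiter-Glo luminescence after 5 min.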
# Tb PYK inh = blocks Trypanosoma brucei pyruvate kinase; Q57TT1; TbPYK enzyme, Kinase-Glo Plus ATP luminescence, 45 min; Potency, µM (top dose mostly 76.8 µM), for the others: at the highest dose activity, negative = inhibition, usual class: inhibitors; 410,000 compounds, 0.12% hits; note: nearly all actives have a fitted effect of over 50% in size
#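 Quantitative HTS: titrated library compounds versus trypanosomal pyruvate kinase in TEA buffer (pH 7.2) containing KCl, MgCl2, BSA and Tween-20. Reactions were initiated with ADP, 130 uM final. Kinase-Glo Plus luminescence was read after 45 min at RT.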
# AMA1 RON2 block = inhibitors of Plasmodium falciparum AMA1-RON2 interaction. 360,000 compounds, 0.2% hits. AlphaScreen AMA1-biotinylated RON2 peptide binding. Potency, µM (series often up to 58.2 µM), inactives show at the top dose activity change, negative = inhibition, most hits filed as inhibitors;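 note: 0% = vehicle wells and -100% = peptide control; nearly all actives have a fitted effect of over 45% in size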
#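 AMA1 (3D7) with his tag at 25 nM final met compounds first, then biotinylated RON2 peptide at 25 nM; detection used donor plus acceptor beads, 10 µg/mL apiece, read by AlphaScreen after 30 min at room temperature.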
# LmPK inhibitor = LmPK (Leishmania mexicana) enzyme inhibition; Q27686; purified LmPK, Kinase-Glo ATP luminescence, 1 h; Potency, µM (highest dose often 57.5 µM), without a hit: at the highest dose activity change, negative = inhibition, actives largely listed as inhibitors; 290,000 compounds, 0.37% hits; AID 1721
# Target sequence (Q27686 whole entry, looked up): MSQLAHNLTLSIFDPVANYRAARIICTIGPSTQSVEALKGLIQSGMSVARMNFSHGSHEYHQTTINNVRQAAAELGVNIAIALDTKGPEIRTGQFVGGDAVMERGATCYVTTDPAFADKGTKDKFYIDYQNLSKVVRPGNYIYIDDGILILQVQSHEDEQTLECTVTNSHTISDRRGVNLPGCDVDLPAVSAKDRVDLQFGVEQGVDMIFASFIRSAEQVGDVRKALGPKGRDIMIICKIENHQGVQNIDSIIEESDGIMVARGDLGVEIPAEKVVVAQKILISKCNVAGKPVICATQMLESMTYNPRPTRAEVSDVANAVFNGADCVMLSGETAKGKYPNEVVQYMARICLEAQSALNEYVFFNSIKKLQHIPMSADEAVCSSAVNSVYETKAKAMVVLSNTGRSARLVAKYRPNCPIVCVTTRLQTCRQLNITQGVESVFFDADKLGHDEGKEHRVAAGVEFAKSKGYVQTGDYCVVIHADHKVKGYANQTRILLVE
#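 In 50 mM imidazole pH 7.2 with 7 mM MgCl2, LmPK (0.1 nM) turned over PEP (0.5 mM) and ADP (0.1 mM) for 1 h at room temperature. Luciferase read-out of ATP.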
# Sm TGR block = inhibitors of Schistosoma mansoni thioredoxin glutathione reductase; purified TGR, DTNB reduction, TNB absorbance 405 nm; Potency, µM (titrated, usually from 114 µM), inactives show top-dose activity change, negative = inhibition, hits mostly inhibitors; 360,000 compounds, 3% hits; AID 485364; note: nearly all actives have a fitted effect of over 60% in size
#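 TGR 20 nM + NADPH 100 uM (dispensed conc.), cpd preinc 15 min RT; start with NADPH (500 uM addition) then DTNB (15 mM addition). Kinetic TNB absorbance, 405 nm filter. Four-parameter Hill fit across titration.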
# The depositor's hits bear a star; ? = inconclusive; . = not tested or not shown; [ ] = another dose, or the depositor's remark. This is a sample that favours compounds with a hit; in the whole collection about 3.2% have one here. Unless noted, calls come from the whole dose curve; as a rule, active = well fitted curve in the direction sought with a large enough effect; inconclusive = small, poorly fitted or top-dose-only effect, or another doubt; inactive = no such curve, though single readings can be large; an effect the other way counts as inactive or inconclusive. Unless noted, % is set by controls: 0 for no effect and ±100 for the full control effect; potency is the fitted concentration of half-maximal effect.
SMILES,RE007 growth inh,Tb PYK inh,AMA1 RON2 block,LmPK inhibitor,Sm TGR block
Cc1ccsc1/C=N/NC(=O)c1ccc2c(c1)OCCO2,5.6%,0.3%,19.5%,22.4µM*,8.7%
CCOc1ccc(CCNC(=O)c2cn(CC)c3ccc(S(=O)(=O)N4CCc5ccccc5C4)cc3c2=O)cc1OCC,.,-0.3%,.,.,2.0%
Cc1ccc(NCCC(=O)c2cccs2)cc1C,39.8µM*,2.0%,?,-0.8%,0.0%
CN=c1nc(-c2ccccc2)n(-c2ccccc2)s1,-1.7%,7.94µM*,-16.3%,.,1.12µM*
O=C(NC(=S)Nc1cccc2ncccc12)c1ccccc1,-4.0%,-3.1%,22.7%,-0.2%,8.91µM*
CC(=NNC(=S)N1CC2CCC(CC2)C1)c1cccc(C)n1,?,-19.4%,1.9%,.,.
Cc1cc(C2=CC(C)(c3cc(C)oc3C)Nc3nc(C(F)(F)F)nn32)c(C)o1 (stereo not drawn),.,.,.,3.3%,10µM*
C=CCOc1c(Cl)cc(CNc2ccc(N(C)C)cc2)cc1OC,-18.3%,-9.1%,-24.2%,-3.2%,17.8µM*
COc1ccc(NC(=O)c2c(NC(=O)COc3ccccc3)sc3c2CCC(C)C3)cc1 (stereo not drawn),.,-4.9%,.,.,-7.5%
CCOC(=O)[C@H](CCc1ccccc1)N[C@@H](C)C(=O)N1C(=O)N(C)C[C@H]1C(=O)O,.,-7.6%,.,.,.
C=CCN1CCc2cccc3c2[C@H]1Cc1ccc(O)c(O)c1-3,?,?,-7.1%,1.58µM*,1.58µM*
O=C(CCl)Nc1cc(S(=O)(=O)N2CCCCCC2)ccc1Cl,-5.9%,-1.1%,12.0%,-0.9%,15.8µM*
CCS(=O)(=O)c1ncc(Cl)c(C(=O)Nc2ccc(S(=O)(=O)N3CCC(C)CC3)cc2)n1,1.8%,-8.7%,-13.9%,2.8%,0.447µM*
O=C(/C=C\Nc1ccccn1)c1ccc(Cl)cc1,-19.0%,-14.9%,2.8%,12.6µM*,5.2%
O=C(CC1C(=O)NCCN1Cc1ccc(Cl)c(F)c1)NCCc1cccnc1 (stereo not drawn),-20.1%,-4.0%,11.9%,6.7%,44.7µM*
O=C1CC(N2CCC(Cc3ccccc3)CC2)C(=O)N1CCc1ccccc1 (stereo not drawn),?,-0.9%,-3.7%,-5.1%,11.2µM*
Cc1ccc(NC(=O)c2nc(S(=O)(=O)Cc3ccccc3C)ncc2Cl)cc1C,3.6%,-9.2%,-9.9%,12.0%,11.2µM*
CCc1ccc(NC(=O)c2sc3nc(C)c(Cl)c(C)c3c2NC(=O)c2ccccc2OC)cc1,.,6.3%,.,.,-8.3%
O=C(Nc1ccccn1)c1ccc2c(c1)OCCO2,-15.8%,?,-4.6%,?,-3.4%
CCOC(=O)N1CCN(C(=O)C2CCN(C(=O)c3ccccc3C)CC2)CC1,?,7.94µM*,-1.3%,.,.
CCCCCC(O)CCc1n[nH]c(=S)n1-c1ccccc1 (stereo not drawn),-0.2%,4.47µM*,90.0%,?,6.2%
Cc1ccccc1CS(=O)(=O)c1ncc(Cl)c(C(=O)Nc2nnc(C(C)C)s2)n1,.,2.8%,.,.,20µM*
S=C(NCCc1ccncc1)Nc1cccc2ccccc12,-2.5%,-3.8%,1.7%,-4.3%,14.1µM*
COc1ccc(N2C(=O)/C(=C/C=C/c3ccccc3[N+](=O)[O-])C(=O)NC2=S)cc1,-8.3%,20µM*,48.7%,-2.0%,44.7µM*
CC(C)=CCC/C(C)=C\CC/C(C)=C\CC/C(C)=C\CC1=C(C)C(=O)c2ccccc2C1=O,.,0.0%,.,.,.
SMILES,RE007 growth inh,Tb PYK inh,AMA1 RON2 block,LmPK inhibitor,Sm TGR block
O=[N+]([O-])CC(=Nc1ccc(F)cc1)N/N=C\c1oc(O)c2ccccc12,.,.,.,0.8%,11.2µM*
CCN(CC)CCOC(=O)c1ccc(N)cc1Cl,.,-1.0%,.,.,.
CCCC(=O)Nc1ncnc2c1ncn2C1OC2COP(=O)(O)OC2C1OC(=O)CCC (stereo not drawn),.,0.9%,.,.,.
O=c1c2ccccc2nc(/C=C/c2ccc([N+](=O)[O-])o2)n1CCCO,?,-9.6%,1.6%,1.8%,17.8µM*
CCC(C)NC(=O)CSc1nnc(-c2ccoc2C)n1CC1CCCO1 (stereo not drawn),0.0%,-4.7%,41.6%,1.9%,10.4%
c1csc(C2Nc3cccc4cccc(c34)N2)c1,-18.2%,-24.4%,-4.2%,-2.3%,22.4µM*
Cc1cccc(C)c1NC(=O)Cn1c(=O)n(Cc2ccccc2)c(=O)c2c(C)c(C(=O)N(C)C)sc21,.,-2.3%,.,.,-6.7%
O=[N+]([O-])c1c(NCCO)cc(N2CCC3(CC2)OCCO3)c2nonc12,5.7%,-8.0%,-7.1%,2.5%,-3.3%
Cc1ccc2cc(C(c3nnnn3C(C)(C)C)N3CCCCCC3)c(=O)[nH]c2c1 (stereo not drawn),-16.4%,3.1%,8.7%,-0.4%,11.2µM*
Cc1ccc2c(c1)-c1onc(C(=O)N3CCN(c4cc(C)ccc4C)CC3)c1CO2,.,4.6%,.,.,-8.0%
O=C(c1ccco1)N1CCN(C2CC(=O)N(c3ccc4c(c3)OCO4)C2=O)CC1 (stereo not drawn),-5.5%,-6.5%,9.0%,-1.8%,-15.2%
O=C(O)c1ccc([N+](=O)[O-])c(CS(=O)(=O)c2ccc(Cl)cc2)c1,-5.1%,3.4%,1.6%,-2.2%,-14.3%
COc1ccc(CC(=O)OCCc2cc3cc(OC)c(OC)cc3c(=O)o2)cc1,7.3%,-6.1%,0.0%,.,7.08µM*
COC(=O)C1=C(C)NC(C)=C(C(=O)O[C@H]2CCN(Cc3ccccc3)C2)C1c1cccc([N+](=O)[O-])c1 (stereo partly drawn),.,-7.2%,.,.,.
CCOc1ccc(-c2nnc(SCC(=O)Nc3cc(C)ccc3OC)o2)cc1,.,-5.5%,.,.,11.2µM*
CCOc1ccc(CNC(=O)C2CCN(c3nnc(-n4c(C)ccc4C)s3)CC2)cc1,.,2.4%,.,.,?
CCOC(=O)C1=C(O)/C(=C\c2cc(C)n(-c3ccccc3F)c2C)N=C1C,-14.3%,3.9%,3.8%,-2.2%,25.1µM*
CN(C)CC(C(=O)c1ccccc1)c1ccccc1 (stereo not drawn),39.8µM*,-5.9%,-13.8%,0.3%,35.5µM*
Cc1cccc(N2CCN(C(c3ccccc3)c3nnc(-c4ccccc4Cl)o3)CC2)c1C (stereo not drawn),.,0.8%,.,.,6.6%
COCCn1c(SCc2cccnc2)nnc1-c1ccco1,-4.8%,9.3%,?,13.6%,28.2µM*
O=C(/C=C/c1ccco1)NCCc1ccc(F)cc1,0.1%,0.0%,1.4%,6.5%,7.08µM*
CCOC(=O)N1CCC(NC(=O)c2ccc3c(c2)N(Cc2ccccc2)C(=O)c2ccccc2S3(=O)=O)CC1,.,1.6%,.,.,-3.1%
CCN(Cc1ccccc1)C(=O)Cn1c(=O)n(-c2cccc(C)c2)c(=O)c2c1c1cc(OC)ccc1n2C,.,1.8%,.,.,9.4%
